Inconclusive results are not listed. Values without a mark were called inactive. Active and inactive are the calls of the source. Calls follow the shape of the dose curve; as a rule, active = well fitted cell-killing curve with a large enough effect in the repeat runs; inconclusive = weak or mixed curves, or effect the other way; inactive = flat fitted curve, though single readings scatter.

From PubChem BioAssay (Tox21) come the findings set out here.
% is scaled to controls: 0 for no effect and ±100 for the full control effect; potency is read from the fitted curve at half-maximal effect.

The assay in a line: cAMP Responsive Elements (CRE) small molecule antagonists, cell-based qHTS assay: qHTS cell viability counter screen (AID 2060913). Also: nearly all actives have a fitted effect of over 40% in size. The note with it: CRE-bla HEK293T viability, CellTiter-Glo luminescence, 5 h; series mostly up to 92.4 µM; viability change, negative = cytotoxic: at the top concentration. A digest of the protocol:
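HEK293T CRE-bla, 2,000 cells/well, 18 h preincubation; cpd in DMSO + NKH477 0.25 uM final, 3 h 37 C/5% CO2; LiveBLAzer 2 h RT, then CellTiter-Glo 30 min RT, luminescence.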
A general note: Quantitative high-throughput screening tests each substance at several concentrations.
With `COC(=O)C1=C(C)NC(C)=C(C(=O)OCCN(C)Cc2ccccc2)C1c1cccc([N+](=O)[O-])c1` (centres undefined), the “viability change, negative = cytotoxic” value was 7.11% [at 42.5 µM].

For the compound `CCCCCCCCCCCCCC[P+](CCCC)(CCCC)CCCC` (tested in a mixture with another compound), the Potency is 2450 nM (active).

As to `CCCCOc1ccc(OCCCN2CCOCC2)cc1`, the “viability change, negative = cytotoxic” value is -15.6% [at 42.5 µM].

As to `COc1cccc2c1C(=O)c1c(O)c3c(c(O)c1C2=O)C[C@@](O)(C(=O)CO)C[C@@H]3O[C@H]1C[C@H](N)[C@H](O[C@@H]2CCCCO2)[C@H](C)O1`, the “viability change, negative = cytotoxic” value was 11.5% [at 42.5 µM].

As to `CC(=O)Nc1ccc(S(=O)(=O)Cl)cc1`, the “viability change, negative = cytotoxic” value was 15.3%.

Consider `CCOC(=O)OCC/C(SC(=O)OCC)=C(\C)N(C=O)Cc1cnc(C)nc1N`, for which the “viability change, negative = cytotoxic” value was -8.72% [at 42.5 µM].

As to `COC(=O)N/N=C/c1c[n+]([O-])c2ccccc2[n+]1[O-]`, the “viability change, negative = cytotoxic” value is 0.564% [at 42.5 µM].

As for `NC/C=C/C(=O)O`, the “viability change, negative = cytotoxic” value is -3.05% [at 42.5 µM].

Consider `Cc1ccc2oc(CN(Cc3ccccc3)C(=O)Nc3c(F)cc(F)cc3F)c(-c3ccc(Cl)cc3)c2c1`, for which the “viability change, negative = cytotoxic” value is -16.3%.

Take `CO[Si](OC)(OC)OC`: the “viability change, negative = cytotoxic” value is -3.34%.

Consider `CCN(CC)c1ccc2c(C)cc(=O)oc2c1`, for which the Potency entry is “inactive”.

With `CCOC(=O)/C=C/C(=O)OCC`, the “viability change, negative = cytotoxic” value was 6.21%.

For `O=C1C(O)=C(O)C(=O)C(O)=C1O`, the “viability change, negative = cytotoxic” value is -0.147% [at 42.5 µM].

As for `Cc1ccc(S(=O)(=O)NC(=O)NC2CCCCC2)cc1`, the “viability change, negative = cytotoxic” value was 6.22% [at 42.5 µM].

`CN(C)[C@@H]1C(=O)C(C(=O)NCN2CCCC2)=C(O)[C@@]2(O)C(=O)C3=C(O)c4c(O)cccc4[C@@](C)(O)C3C[C@@H]12` (some centres undefined): the “viability change, negative = cytotoxic” value is -6.57% [at 42.5 µM].

Take `Nc1cccc(S(=O)(=O)O)c1`: the “viability change, negative = cytotoxic” value is -0.003%.

As for `N#C[C@@H]1CC(F)(F)CN1C(=O)CNC1CC2CCC(C1)N2c1ncccn1` (some centres undefined), the “viability change, negative = cytotoxic” value is 2.69%.

Turning to `CCc1ccc(C)cc1`, the “viability change, negative = cytotoxic” value was -1.38%.

Turning to `O=c1cc[nH]cc1`, the “viability change, negative = cytotoxic” value was 6.67%.
